# Test results from the supplement of paper PMC4466140.
# What was measured:
# Assay in all cases: SPOT peptide array binding signal intensity (averaged, normalized) (arbitrary units (background-subtracted, floor 0; scale differs between SH3 domains)); higher = stronger binding of the SH3 domain to the peptide
# ScBbc1 = target: ScBbc1
# How it was run: (§1)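 Four yeast species supplied the SH3 domains, which were expressed as GST fusions in E. coli BL21(DE3) and purified on glutathione Sepharose. Incubation with cellulose membranes carrying synthetic 15-mer peptides, cysteines exchanged for serines, ran overnight at 4°C at 10 μg/ml in TBS-based blocking buffer. Binding signal is reported as normalized, background-subtracted spot intensity averaged over replicates, in arbitrary units not shared between domains.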
# ScBem1-D1 = target: ScBem1-D1
# How it was run: as §1
# ScBzz1-D1 = target: ScBzz1-D1
# How it was run: as §1
# ScBzz1-D2 = target: ScBzz1-D2
# How it was run: as §1
# ScCyk3 = target: ScCyk3
# How it was run: as §1
# ScFus1 = target: ScFus1
# How it was run: as §1
# ScHof1 = target: ScHof1
# How it was run: as §1
# ScHse1 = target: ScHse1
# How it was run: as §1
# ScLsb1 = target: ScLsb1
# How it was run: as §1
# ScLsb2 = target: ScLsb2
# How it was run: as §1
# ScLsb3 = target: ScLsb3
# How it was run: as §1
# ScLsb4 = target: ScLsb4
# How it was run: as §1
# ScMyo3 = target: ScMyo3
# How it was run: as §1
# ScMyo5 = target: ScMyo5
# How it was run: as §1
# ScNbp2 = target: ScNbp2
# How it was run: as §1
# ScPex13 = target: ScPex13
# How it was run: as §1
# ScRvs167 = target: ScRvs167
# How it was run: as §1
# ScSho1 = target: ScSho1
# How it was run: as §1
# ScSla1-D1-D2 = target: ScSla1-D1-D2
# How it was run: as §1
# ScSla1-D3 = target: ScSla1-D3
# How it was run: as §1
# SpAbp1-D1 = target: SpAbp1-D1
# How it was run: as §1
# SpBbc1 = target: SpBbc1
# How it was run: as §1
# SpBzz1-D1 = target: SpBzz1-D1
# How it was run: as §1
# SpBzz1-D2 = target: SpBzz1-D2
# How it was run: as §1
# SpCyk3 = target: SpCyk3
# How it was run: as §1
# SpHof1 = target: SpHof1
# How it was run: as §1
# SpHof1-2 = target: SpHof1-2
# How it was run: as §1
# SpHof1-3 = target: SpHof1-3
# How it was run: as §1
# SpHse1 = target: SpHse1
# How it was run: as §1
# SpLsb1 = target: SpLsb1
# How it was run: as §1
# SpLsb4 = target: SpLsb4
# How it was run: as §1
# SpMyo1 = target: SpMyo1
# How it was run: as §1
# SpNbp2 = target: SpNbp2
# How it was run: as §1
# SpPex13 = target: SpPex13
# How it was run: as §1
# SpRvs167 = target: SpRvs167
# How it was run: as §1
# SpSla1-D1-D2 = target: SpSla1-D1-D2
# How it was run: as §1
# SpSla1-D3 = target: SpSla1-D3
# How it was run: as §1
binder,measurement,setting,value
APKREAPKPPANTSP,SPOT peptide array binding signal intensity,ScBbc1,156
same,SPOT peptide array binding signal intensity,ScBem1-D1,4.5
same,SPOT peptide array binding signal intensity,ScBzz1-D1,348
same,SPOT peptide array binding signal intensity,ScBzz1-D2,5
same,SPOT peptide array binding signal intensity,ScCyk3,≤ 0
same,SPOT peptide array binding signal intensity,ScFus1,≤ 0
same,SPOT peptide array binding signal intensity,ScHof1,≤ 0
same,SPOT peptide array binding signal intensity,ScHse1,≤ 0
same,SPOT peptide array binding signal intensity,ScLsb1,≤ 0
same,SPOT peptide array binding signal intensity,ScLsb2,≤ 0
same,SPOT peptide array binding signal intensity,ScLsb3,4.5
same,SPOT peptide array binding signal intensity,ScLsb4,≤ 0
same,SPOT peptide array binding signal intensity,ScMyo3,616
same,SPOT peptide array binding signal intensity,ScMyo5,414
same,SPOT peptide array binding signal intensity,ScNbp2,1140
same,SPOT peptide array binding signal intensity,ScPex13,47.8
same,SPOT peptide array binding signal intensity,ScRvs167,1
same,SPOT peptide array binding signal intensity,ScSho1,≤ 0
same,SPOT peptide array binding signal intensity,ScSla1-D1-D2,738
same,SPOT peptide array binding signal intensity,ScSla1-D3,16.2
same,SPOT peptide array binding signal intensity,SpAbp1-D1,15
same,SPOT peptide array binding signal intensity,SpBbc1,1
same,SPOT peptide array binding signal intensity,SpBzz1-D1,86
same,SPOT peptide array binding signal intensity,SpBzz1-D2,0.25
same,SPOT peptide array binding signal intensity,SpCyk3,≤ 0
same,SPOT peptide array binding signal intensity,SpHof1,≤ 0
same,SPOT peptide array binding signal intensity,SpHof1-2,≤ 0
same,SPOT peptide array binding signal intensity,SpHof1-3,6.25
same,SPOT peptide array binding signal intensity,SpHse1,3.5
same,SPOT peptide array binding signal intensity,SpLsb1,≤ 0
same,SPOT peptide array binding signal intensity,SpLsb4,≤ 0
same,SPOT peptide array binding signal intensity,SpMyo1,1270
same,SPOT peptide array binding signal intensity,SpNbp2,1
same,SPOT peptide array binding signal intensity,SpPex13,≤ 0
same,SPOT peptide array binding signal intensity,SpRvs167,2.67
same,SPOT peptide array binding signal intensity,SpSla1-D1-D2,≤ 0
same,SPOT peptide array binding signal intensity,SpSla1-D3,0.5
